# Source: PubChem BioAssay (several laboratories)
# cardiac RTF act: cardiac RTF calcium sensitivity activators, primary screen, biochemical, IANBD-TnC fluorescence, EC20 calcium; Troponin I, cardiac muscle (Homo sapiens) + Troponin T, cardiac muscle (Homo sapiens) + …; IANBD-labeled TnC RTF fluorescence at EC20 calcium; 0% EC20 calcium, 100% full calcium; activation, % at 7.2 µM; 340,000 tested, 0.24% active;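 active means activation above the mean over all tested compounds plus 3 SD, cut at about 30% in these data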;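 further: rise in fluorescence read as greater calcium sensitivity of cardiac thin filaments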
# Cardiac RTF inh: cardiac RTF calcium sensitivity inhibitors, primary screen, biochemical, IANBD-TnC fluorescence, EC70 calcium | Troponin I, cardiac muscle (Homo sapiens) + Troponin T, cardiac muscle (Homo sapiens) + … | IANBD-labeled cardiac RTF, Ca2+ fluorescence | inhibition, % at 7.15 µM | 340,000 tested, 0.12% active | AID 493244, 2011;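 active means inhibition above the mean inhibition of all tested compounds plus 3 SD, cut at about 17% in these data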;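 further: assay run at fixed EC70 calcium of 1.6 mM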
# LANA-H2B inh: blockers of LANA interaction with H2A/H2B – biochemical, FP readout, HTS, primary screen; Protein LANA1 (Human herpesvirus 8 type P (isolate GK18)), Q9QR71; cell-free LANA-H2A/H2B peptide, fluorescence polarization; inhibition, % (no concentration beside the values); 320,000 tested, 0.6% active; in the data active means inhibition mostly above about 10%, no sharp cut-off; inactive means mostly below about 6.7%
# Keap1 Nrf2 FP: Keap1-Nrf2 protein-protein interaction inhibitors, primary screen, biochemical, fluorescence polarization, single point; Keap1 Kelch-Nrf2 peptide fluorescence polarization, 1536-well; inhibition, % at 9.4 µM; 340,000 tested, 0.15% active; in the data active means inhibition above about 12%;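 further: human Keap1 Kelch domain with fluorescein labeled Nrf2 9mer peptide probe; 0% = neutral control wells and 100% = peptide positive control; higher means more block of Keap1 binding to Nrf2 peptide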
# Target sequence (Q14145 whole entry, looked up, the tested form may be a part): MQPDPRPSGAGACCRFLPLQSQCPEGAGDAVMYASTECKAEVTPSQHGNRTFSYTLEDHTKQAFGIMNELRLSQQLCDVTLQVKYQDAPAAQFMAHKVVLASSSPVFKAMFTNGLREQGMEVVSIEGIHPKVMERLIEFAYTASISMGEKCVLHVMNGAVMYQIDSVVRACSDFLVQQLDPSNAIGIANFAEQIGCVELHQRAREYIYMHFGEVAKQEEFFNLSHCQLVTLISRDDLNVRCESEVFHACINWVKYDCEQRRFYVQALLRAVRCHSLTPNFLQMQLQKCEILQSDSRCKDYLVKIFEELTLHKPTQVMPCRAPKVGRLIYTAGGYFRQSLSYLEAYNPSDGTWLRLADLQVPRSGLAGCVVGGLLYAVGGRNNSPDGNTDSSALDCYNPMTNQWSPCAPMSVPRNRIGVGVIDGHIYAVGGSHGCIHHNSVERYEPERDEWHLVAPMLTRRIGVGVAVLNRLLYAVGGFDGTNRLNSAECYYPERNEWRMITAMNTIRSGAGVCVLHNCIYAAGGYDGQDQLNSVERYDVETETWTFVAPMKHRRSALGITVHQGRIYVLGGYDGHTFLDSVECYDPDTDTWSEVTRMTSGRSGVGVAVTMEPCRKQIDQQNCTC
# LANA DNA inh: inhibitors of KSHV C-LANA binding to DNA, primary screen, biochemical, fluorescence polarization, FAM-LBS DNA, MBP-C-LANA, single point; inhibition, % at 9 µM; Kaposi's sarcoma herpesvirus LANA C-terminal domain (residues 932-1162) DNA binding; AID 504423, 2011; 340,000 tested, 0.078% active;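 active means highest replicate inhibition at or above 60% at 9 µM, even if other replicates fall short; inactive means all replicates below 60% inhibition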;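 further: 0% = neutral control wells and 100% = 4 µM acridine orange control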
# * hit, by the source's call; i = inactive; . = no result shown; + = active, no number; ! = repeats disagree. A selection: hits, their analogues and other compounds. The true share with any hit is near 0.98%.
SMILES,cardiac RTF act,Cardiac RTF inh,LANA-H2B inh,Keap1 Nrf2 FP,LANA DNA inh
CCOc1ccc(S(=O)(=O)NCCC(=O)NCC2(N3CCCCC3)CCCCC2)cc1,-2.2,-2.9,167.6*,4.4,2.0
CCOc1cc(N2CCOCC2)c(OCC)cc1NC(=O)CSc1nnc(N)s1,1.2,-1.6,-1.2,-0.3,-2.0
COc1ccccc1CCC(=O)OCC(=O)N1c2ccccc2NC(=O)C1(C)C,0.6,-7.8,.,-6.2,0.3
CCn1cc(C(=O)O)c(=O)c2cnc(N3CCN(C(=S)NC(=O)c4ccccc4)CC3)nc21,-2.4,1.5,13.8*,-6.8,0.6
CC(C)N(C)CCOC(=O)/C=C/c1ccccc1,2.9,0.1,+,-2.5,0.0
O=C1CCc2cc(S(=O)(=O)Nc3ccc(F)cc3)ccc2N1,-1.6,0.4,-140.8,-1.5,1.2
O=C1CC(=O)N(Cc2ccco2)C(=O)N1,-9.9,5.1,-4.2,-17.9,93.8*
C[n+]1ccccc1/C=N/O,2.3,7.5,18.2*!,-1.1,-0.3
COc1cccc(NS(=O)(=O)c2c(C)cc(C)cc2C)c1,0.0,-3.4,18.7*,-2.7,1.3
O=C(CN1CCN(Cc2ccccc2Cl)CC1)N/N=C/C=C/c1ccco1,.,.,-3.4,.,.
CCN(CCn1cccn1)Cc1nc(-c2ccccc2)no1,-6.1,-19.6,-4.6,5.0,-1.7
CC(C)n1c(O)c(/C=C2\C=NN=C2c2ccccc2)sc1=S,4.3,0.5,12.3*,-0.4,1.8
COc1ccc2c(ccc[n+]2[O-])c1,-0.7,-1.7,.,4.1,2.7
Cc1ccc(C(=O)N2C(=O)c3cccc(N)c3C2=O)o1,8.4,-6.9,19.6*,-5.5,0.7
CCN1CCc2c(sc(NC(=O)c3ccc(S(=O)(=O)N(C)c4ccccc4)cc3)c2C(=O)NC)C1,52.1*,-44.2,-10.4,-1.4,0.4
CCOc1ccc(N2C(=O)C3ON(c4ccccc4)C(c4ccco4)C3C2=O)cc1 (configuration not stated),-1.6,-3.1,11.4*,0.5,-1.6
O=[n+]1c2c(n([O-])c3cc(F)ccc31)CCCC2,-0.9,-1.4,1.3,-3.1,0.8
Cc1ccccc1N(C(=O)CCC(=O)Nc1ccccn1)C(C(=O)NC(C)C)c1ccc(F)cc1 (configuration not stated),-7.0,-4.3,-0.8,2.1,0.3
COCCNC(=O)/C(C#N)=C\c1ccc(CNS(=O)(=O)c2ccccc2)o1,-2.6,2.9,3.5,0.8,-0.8
CCc1ccc(/C=C2\SC(=S)N(CCCC(=O)Nc3ccccn3)C2=O)cc1,36.5*,0.8,-2.3,4.8,6.9
COc1cccc(CN2CC(C(=O)N(C)C3CCOCC3)CCC2=O)c1 (configuration not stated),-1.2,-5.9,-0.9,-3.5,0.3
CC1(c2ccccc2)NC(=O)N(CC(=O)NNC(=O)c2ccccc2F)C1=O (configuration not stated),3.8,-4.1,.,9.1,-0.8
O=C(CCNC(=O)N1CC(=O)Nc2ccccc21)NCc1cccc(Cl)c1,1.0,-0.9,-5.6,-1.1,-0.6
Cc1ccc(S(=O)(=O)N2CCN(C(=S)NCC3CCCO3)CC2)cc1 (configuration not stated),-4.2,-1.6,0.5,-1.5,1.3
CCCCc1ccc(N=N/C(C(=O)Nc2ccc(NC(C)=O)cc2OC)=C(/C)O)cc1,10.6,-5.0,47.3*,-6.9,-0.2
SMILES,cardiac RTF act,Cardiac RTF inh,LANA-H2B inh,Keap1 Nrf2 FP,LANA DNA inh
COc1ccc2nc(SCC(=O)C(C)(C)C)[nH]c2c1,4.8,-6.9,-1.2,0.6,2.6
O=C(c1ccco1)N1N=C(c2ccco2)CC1c1ccc(Cl)cc1Cl (configuration not stated),2.6,-3.5,+,-5.3,0.3
O=C(Nc1ccc(NC(=O)c2ccco2)c(Cl)c1)c1ccccc1,-2.6,4.4,21.4*,0.4,1.1
CC(C)(Cc1ccccc1)NC(=O)C(=O)c1cn(CC(=O)N2CCOCC2)c2ccccc12,1.1,-12.8,38.5*,-1.3,1.8
COc1ccc(C(C)(C)C)cc1NC(=O)c1c(C)noc1C,3.3,0.5,5.2,-4.5,-0.1
CCc1ccc(C(C)NC(=O)c2ccncc2)cc1 (configuration not stated),1.0,-4.9,23.3*,-0.6,0.0
COc1ccc(OCC(=O)NCCCNC(=O)COc2ccc(OC)cc2)cc1,-1.5,-6.4,11.0*,-2.2,-1.4
O=C(Cn1cc(C(F)(F)F)ccc1=O)Nc1cc(S(=O)(=O)N2CCOCC2)ccc1Cl,0.9,-13.7,-2.0,-8.9,-1.1
O=C1C(=O)N(C/C=C/c2ccccc2)c2ccccc21,-3.8,-4.9,-2.5,-4.5,-1.3
O=C(C1CC12CCCC2)N1CCC(CO)(Cc2ccccc2Cl)CC1 (configuration not stated),-6.5,9.1,18.8*,-1.4,0.9
Cc1ccc(S(=O)(=O)Nc2cccc(-c3ccc(N4CCCCCC4)nn3)c2)cc1,1.6,3.7,-3.2,-5.7,-1.0
COCCC(=O)N1CCC(Oc2ccc(C(=O)N3CCCC(CCCO)C3)cc2)CC1 (configuration not stated),-0.3,0.3,17.9*,-0.4,-0.5
O=C(CC1(O)C(=O)c2ccccc2C1=O)c1ccccc1,-6.2,-20.8,16.8,-2.1,0.5
Cc1cc(C)nc(-n2ncc(C#N)c2N)n1,4.0,-6.4,10.7*,-0.7,0.2
O=C(NCCCC(=O)N1CCCCC1)c1ccc(Cl)cc1,0.3,0.9,-2.6,-4.3,-1.4
COC(=O)c1cc(NC(=O)c2ccccc2)c(=O)oc1/C=C/Nc1ccc(Oc2ccccc2)cc1,112.9*,-253.7,.,-190.3,9.5
Cn1cc(-c2ccccc2C(N)=O)c(=O)c2cc(Cl)ccc21,4.8,-6.9,2.8,-0.7,-0.6
O=C(O)c1ccc(NS(=O)(=O)c2ccc3c(c2)OCCCO3)cc1,0.3,2.5,2.3,-3.3,-2.2
CCCCN(CCCC)c1nc2ccccc2nc1C(C#N)C(=O)NCCCOC (configuration not stated),15.3,-21.4,27.2*,-45.0,-54.7
O=C(COc1ccc(F)cc1)OCCN1CCOCC1,-1.9,-6.9,33.9*,2.4,-0.7
